Format in all cases: functional
In test [1] the test system is Plasmodium falciparum. Nature of the test: GSK_TCMDC: Inhibition of Plasmodium falciparum 3D7 in whole red blood cells, using parasite LDH activity as an index of growth. Test compounds present at 2uM.
Test [2] concerns Plasmodium falciparum. In words: GSK_TCMDC: Inhibition of Plasmodium falciparum Dd2 in whole red blood cells, using parasite LDH activity as an index of growth. Test compounds present at 2uM.
Another test has as its system HepG2. Nature of the test: GSK_TCMDC: Percent inhibition of human HepG2 cell line. Test compounds present at 10uM.

The text below walks through data of ChEMBL document CHEMBL1157539, “Thousands of chemical starting points for antimalarial lead identification” (Nature, 2010).

Broadly, the Inhibition is the relative decrease from the control value, in per cent. Low readings indicate a weak effect, high ones a strong effect.

Turning to `O=C(Nc1ccc(F)c(C(F)(F)F)c1)N[C@H]1CCN(CCCCCNC(=O)C2CC2c2ccc(Cl)c(Cl)c2)C1` (some centres not stated), the Inhibition was 90% with Plasmodium falciparum [1], 0% in the test with Plasmodium falciparum [2] and 46% with HepG2.
As to `CC(C)Sc1ccc(Cl)cc1CON1C(=N)N=C(N)NC1(C)C.Cl`, the Inhibition in the test with Plasmodium falciparum [1] was determined as 93%; with Plasmodium falciparum [2] it was 90%; with HepG2 it was 66%.
Take `O=C(Nc1ccc(-c2ccc(-c3nc4ccccc4[nH]3)s2)cc1)Nc1ccc(F)c(F)c1F`: the Inhibition is recorded as 99% in the test on Plasmodium falciparum [1], 97% with Plasmodium falciparum [2] and 57% in the test on HepG2.
The matching figures for `FC(F)(F)c1ccc2[nH]ccc(=NN=Cc3ccccc3)c2c1`: 92%, 2% and 7%.
Turning to `Cl.NCCCCc1c(-c2ccc(Cl)c(Cl)c2)[nH]c2ccc(Cl)cc12`, the Inhibition in the test with Plasmodium falciparum [1] is reported as 97%; in the test with Plasmodium falciparum [2] it was 20%; in the test with HepG2, 33%.
As for `CS(=O)(=O)Cc1ccc(Nc2nccc(NC3CCN(c4nccc(C(F)(F)F)n4)CC3)n2)cc1`, the Inhibition in the test on Plasmodium falciparum [1] is listed as 88%; in the test with Plasmodium falciparum [2], 23%; with HepG2, 34%.
Regarding `Cc1ccc2c(NC(=O)Nc3ccc(N(C)C)cc3)cc(C)nc2c1`, the Inhibition in the test on Plasmodium falciparum [1] is recorded as 98%; in the test on Plasmodium falciparum [2] it was 20%; in the test with HepG2, 0%.
The matching figures for `Cc1cc2c(NC(=O)NC3CCN(CCc4cccc(Cl)c4)CC3)cccc2cn1.Cl`: 100%, 27% and 12%.
The matching figures for `CCCN1CC[C@@H](CCCc2ccnc3ccc(O)cc23)[C@@H](CC)C1.Cl`: 93%, 14% and 10%.
The matching figures for `COc1ccc(-c2ccccc2CNC2Cc3ccccc3C2)cc1S(=O)(=O)NCCN1CCCC1.O=C(O)C(F)(F)F`: 96%, 47% and 18%.
As to `FC(F)(F)c1ccc2[nH]c(-c3ccc(-c4cccc(CNCCc5ccncc5)c4)s3)nc2c1.O=C(O)C(F)(F)F`, the Inhibition in the test on Plasmodium falciparum [1] was determined as 100%; in the test on Plasmodium falciparum [2] it was 95%; in the test on HepG2, 20%.
On to `Cc1cc(C2CCN(CCCCNC(=O)c3ccc(NC(=O)c4ccc(Cl)cc4)cc3)CC2)c(C)cc1OCc1ccncc1.Cl`, for which the Inhibition came to 100% in the test on Plasmodium falciparum [1], 92% in the test on Plasmodium falciparum [2] and 33% with HepG2.
As to `O=C(Nc1ccc(F)c([N+](=O)[O-])c1)Nc1cc(C(F)(F)F)ccc1Cl`, the Inhibition in the test on Plasmodium falciparum [1] stood at 100%; with Plasmodium falciparum [2], 86%; with HepG2, 5%.
For `CCN1CCN(c2cc(C)c3cc(NC(=O)c4cc(OC)cc(OC)c4)ccc3n2)CC1`, in that order: 100%, 90% and 0%.
For the compound `NC(=O)c1ccccc1Nc1nc(Nc2cc[nH]n2)ncc1Cl`, the Inhibition with Plasmodium falciparum [1] is 96%; with Plasmodium falciparum [2] it was 93%; in the test with HepG2 it was 67%.
In the case of `CCOc1ccc(-n2nc3c(Cl)nnc(-c4ccccc4)c3c2-c2ccccc2)cc1`, the figures for the Inhibition with Plasmodium falciparum [1], in the test on Plasmodium falciparum [2] and in the test on HepG2 were 96%, 99% and 0%, respectively.
As to `Fc1cccc(Nc2nc(NCc3ccc4ccsc4c3)nc(Nc3cccc(F)c3)n2)c1`, the Inhibition with Plasmodium falciparum [1] was 94%; in the test with Plasmodium falciparum [2], 11%; with HepG2, 0%.
Consider `Cc1ccc(N(CCC(=N)N)Cc2ccccc2)cc1.Cl`, for which the values for the Inhibition in the test on Plasmodium falciparum [1], in the test on Plasmodium falciparum [2] and in the test with HepG2 were 96%, 95% and 6%, respectively.
Take `Cc1cc(N2CCN(CC3CCN(C)CC3)CC2)nc(Nc2ccc(Cl)cc2)n1`: the Inhibition with Plasmodium falciparum [1] was 99%; in the test on Plasmodium falciparum [2] it was 89%; in the test with HepG2, 20%.
On to `CC(C)CCOc1ccc(NC(=O)c2cccs2)cc1`, for which the Inhibition with Plasmodium falciparum [1] came out at 95%; in the test on Plasmodium falciparum [2], 95%; with HepG2 it was 11%.
For the compound `COc1ccc(NC(=O)[C@H](CC(C)C)Nc2ccnc(Nc3ccccc3)n2)cc1.O=C(O)C(F)(F)F`, the results for the Inhibition with Plasmodium falciparum [1], in the test with Plasmodium falciparum [2] and with HepG2 were 92%, 32% and 0%, respectively.
For `CC[C@H](C)CNC(=O)c1cncc(-c2cccc(CN3CCC(N4CCCC4)CC3)c2)c1.O=C(O)C(F)(F)F`, the values for the Inhibition in the test on Plasmodium falciparum [1], in the test with Plasmodium falciparum [2] and in the test with HepG2 were 97%, 5% and 0%, respectively.
Consider `CCOC(=O)c1ccc2[nH]c(-c3ccc(C(=O)NC4CCN(Cc5ccccc5)CC4)s3)nc2c1`, for which the Inhibition with Plasmodium falciparum [1] is given as 100%; in the test with Plasmodium falciparum [2], 95%; in the test on HepG2, 32%.
For the compound `Cl.Cn1c(=N)n(CC(=O)N2CCc3ccc(Cl)cc3C2Cc2ccc(Cl)c(Cl)c2)c2ccccc21` (configuration not stated), the Inhibition with Plasmodium falciparum [1] worked out at 100%; in the test on Plasmodium falciparum [2] it was 52%; with HepG2, 99%.
In the case of `COc1cc2nc(N3CCN(C(=O)c4ccco4)CC3)nc(NCc3ccccc3)c2cc1OC`, the Inhibition in the test on Plasmodium falciparum [1] is given as 100%; in the test with Plasmodium falciparum [2], 99%; in the test with HepG2, 16%.
On to `COc1cc(NC(=O)N2CCc3cc(OC)c(OCCN4CCCCC4)cc32)cc(C(F)(F)F)c1.O=C(O)C(=O)O`, for which the Inhibition in the test on Plasmodium falciparum [1] is on record as 93%; in the test on Plasmodium falciparum [2], 10%; with HepG2, 9%.
In the case of `CCCCn1c(Sc2ccc(C#N)c([N+](=O)[O-])c2)nnc1-c1ccc(OC)cc1`, the figures for the Inhibition with Plasmodium falciparum [1], in the test on Plasmodium falciparum [2] and with HepG2 were 93%, 61% and 12%, respectively.
For `O=C(Nc1cccc(-c2ccc(CN3CCCC3)cc2)c1)c1cccc(F)c1.O=C(O)C(F)(F)F`, the results for the Inhibition with Plasmodium falciparum [1], with Plasmodium falciparum [2] and in the test with HepG2 were 99%, 17% and 20%, respectively.
As to `CCCn1c(Sc2ccc(C#N)c([N+](=O)[O-])c2)nnc1-c1ccc(N(C)C)cc1`, the Inhibition in the test on Plasmodium falciparum [1] is on record as 97%; in the test with Plasmodium falciparum [2] it was 98%; with HepG2, 18%.
